Hits are enriched below; roughly 19% of the tested compounds scored in any of these assays.
KB-V1 cytotox: KB-V1 MDR subline cytotoxicity; KB-V1 MDR cells viability, CellTiter-Glo, 72 h; 400,000 tested, 3.4% active; Potency, µM (top dose mostly 46.1 µM), most hits filed as cytotoxic; further: nearly all actives have a fitted effect of over 60% in size
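Following 72 h at 37 degrees C with compound, KB-V1 cell viability was read by CellTiter-Glo luminescence, medium being phenol-red-free DMEM plus 10% FBS; concentration-response parameters came from normalized, curve-fitted qHTS data.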
DT40 TDP1 CPT: DT40-hTDP1 cell growth loss with CPT. Potency, µM (doses to about 46.2 µM), inactives show at the highest dose activity change, negative = growth inhibition, usual class: inhibitors. chicken DT40 Tdp1-/-;hTDP1 cells + 20 nM CPT, ATP luminescence, 48 h. AID 686979. 420,000 tested, 12% active; further: nearly all actives have a fitted effect of over 55% in size
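Cell growth measured by CellTiter-Glo luminescence after a minimum 48 h, 37 C compound exposure with 20 nM CPT in Tdp1-knockout DT40 cells stably expressing hTDP1, seeded 400/well; qHTS titration format.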
KB-3-1 cytotox: KB-3-1 parental cell cytotoxicity | KB-3-1 viability, CellTiter-Glo ATP luminescence, 72 h | Potency, µM (titrated, usually from 46.1 µM), hits mostly cytotoxic | 400,000 tested, 1.4% active | AID 1347075; further: nearly all actives have a fitted effect of over 60% in size
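Parental KB-3-1 adenocarcinoma cells in phenol-red-free DMEM with 10% FBS were pin-treated with compounds at several concentrations, incubated 72 h at 37 °C, and viability read by CellTiter-Glo luminescence; concentration-effect curves were fitted after normalization.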
HT1080 IDH1KD tx: HT-1080 IDH1 knockdown cell toxicity (counter line); HT-1080 IDH1 knockdown viability, ATP luminescence, 48 h; Potency, µM (top dose mostly 46.1 µM), without a hit: at the top dose activity, negative = toxicity, actives largely listed as cytotoxic; 360,000 tested, 2% active; AID 686971;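 further: 0% = DMSO wells and -100% = cell-free medium wells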
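After a 2 h attachment period, IDH1KD HT-1080 cells took pin-transferred compound for 48 h at 37 °C; ATP-based luminescence after 10 min room-temperature reagent incubation reported viability.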
TDP1 cell noCPT: qHTS for Inhibitors of human tyrosyl-DNA phosphodiesterase 1 (TDP1): qHTS in cells in absence of CPT; DT40 Tdp1-/- hTDP1 cells, no CPT, ATP luminescence, 48 h; Potency, µM (highest dose often 46.2 µM), inactives show top-dose activity change, negative = growth inhibition, actives largely listed as inhibitors; 420,000 tested, 15% active; AID 686978, 2013; further: nearly all actives have a fitted effect of over 55% in size
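Growth kinetics read by CellTiter-Glo luminescence after ≥48 hr at 37 °C. Cells: DT40 Tdp1-/- stably carrying human TDP1, 400 per well, compound exposure in the absence of CPT (DMSO vehicle).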
HT1080-NT tox: kills 2HG-producing HT-1080-NT fibrosarcoma cells | HT-1080-NT fibrosarcoma viability, CellTiter-Glo ATP luminescence, 48 h | Potency, µM (doses to about 46.1 µM), inactives show top-dose activity, negative = less viability, usual class: cytotoxic | 360,000 tested, 1.6% active | AID 686970;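 further: NT is the 2HG producing partner of a matched IDH1 knockdown line; 0% = DMSO-treated cells and -100% = media-only wells without cells; nearly all actives have a fitted effect of over 55% in size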
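750 cells/well, RPMI + 5% FBS; 2 h settle, compound pin-transfer, 48 h at 37 degrees C. CellTiter-Glo 10 min RT, luminescence. Normalized to DMSO and media-only wells.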
An asterisk follows results filed as active; i = inactive; ? = inconclusive; · = no result shown; [ ] = dose if it differs, or a comment. The call rests on the fitted dose curve; in most records, active means well fitted curve in the direction sought with a large enough effect; inconclusive means small, poorly fitted or top-dose-only effect, or another doubt; inactive means no such curve, though single readings can be large; an effect the other way counts as inactive or inconclusive. Unless noted, on the % scale 0 is the no-effect control and ±100 the full control effect; potency means the concentration at half of the fitted maximal effect.

SMILES	KB-V1 cytotox	DT40 TDP1 CPT	KB-3-1 cytotox	HT1080 IDH1KD tx	TDP1 cell noCPT	HT1080-NT tox
CN(C)Cc1ccccc1-c1cncnc1Nc1ccncc1	·	-6.1%	·	·	-17.3%	·
Cc1ccc(NS(=O)(=O)c2cc3c4c(cccc4c2)C(=O)NC3=O)cc1C	?	6.51µM*	14.6µM*	5.17µM*	8.2µM*	7.31µM*
COc1cccc(-c2ccnc(-n3ncc(C(=O)NCc4cccnc4)c3C3CC3)n2)c1	·	-8.6%[9.04 µM]	·	·	?	·
COc1cccc(OC)c1CN1CCC2(CCC(CNC(=O)c3ccccc3)O2)CC1 (stereo unspecified)	·	8.6%	·	·	-23.5%	·
Cc1cc(S(=O)(=O)N2CCCCC2)ccc1OCC(=O)Nc1ccccc1	·	?	·	-14.3%	?	-24.7%
CC(C)(C)OC(=O)N1CCC(c2c(C(=O)Nc3ccc4c(c3)OCCO4)cnn2-c2ccccc2)CC1	i	23.1µM*	i	·	18.4µM*	·
COc1cccc(NC(=S)N(CCCN2CCOCC2)Cc2cn(C)c3ccccc23)c1	i	9.2µM*	i	-24.8%	14.6µM*	-26.3%
CCCS(=O)(=O)NC(=O)C1(C)CCN(C(=O)c2ccc(OC)cc2)C1 (stereo unspecified)	i	-19.3%	i	0.0%	-9.4%	17.3%
CC(=O)Nc1ccc(S(=O)(=O)N2CCN=C2SCc2ccc(C)cc2)cc1	i	?	i	-12.1%	?	-2.5%
CCc1ccccc1NC(=O)Cn1nc(-c2cc(C)ccc2C)c2c(c1=O)CCCC2	i	?	i	·	14.6µM*	·
COc1ccc(-c2nc3c4ccccc4ccn3c2CC2CCCCC2)cc1OC	i	?	i	?	23.1µM*	-26.8%
Cc1cc(CCCCCCCCc2cc(C)cc(=O)o2)oc(=O)c1	7.31µM*	?	i	-6.9%	16.4µM*	6.3%
Cc1ccc(NC(=S)NCC2CCCO2)cc1C (stereo unspecified)	i	4.5%	i	15.8%	-5.7%	17.5%
CC(C)c1ccc(NC2CCCN(C(=O)c3ccc(N4CCOCC4)cc3)C2)cc1 (stereo unspecified)	?	?	i	-12.8%	16.4µM*	-9.5%
CC(NC(=O)c1ccco1)c1nnc2n1CCN(Cc1ccc(N(C)C)cc1)CC2 (stereo unspecified)	·	-3.5%	·	·	-14.3%	·
Cc1nnc(NC(=O)C2CCN(S(=O)(=O)c3cc([N+](=O)[O-])ccc3Cl)CC2)o1	i	-23.8%	i	-1.0%	13.3%	-0.7%
CCCCOC(=O)c1ccc(NC(=O)Cc2coc3c(C)c(C)ccc23)cc1	i	?	i	·	?	·
Cc1ccc2[nH]c(C(=O)Nc3ccccc3)cc2c1	i	?	i	·	?	·
Cc1cc(C=O)c(C)n1-c1ccc(NC2CCCC2)c([N+](=O)[O-])c1	i	?	?	?	18.4µM*	-13.9%
O=C(O)c1cc(-c2ccc(Cl)c(Cl)c2)n(-c2ccccc2)n1	i	0.9%	i	-3.3%	-16.6%	5.1%
Cc1ccc(C)c(NC(=O)CSc2ncc3c(n2)-c2ccc(Cl)cc2N(C)S3(=O)=O)c1	·	?	·	·	18.4µM*	·
O=C1NC(Cc2ccccc2)c2nc3cc(Cl)ccc3c(=O)n2-c2ncccc21 (stereo unspecified)	?	?	?	-3.4%	?	1.1%
N#Cc1ccc(C(=O)N(Cc2ccco2)Cc2cccs2)cc1	i	?	i	·	?	·
CCn1nc(C)c2c(-c3ccccc3)cc(=O)n(C(C)C(=O)NCCc3ccc(OC)c(OC)c3)c21 (stereo unspecified)	i	?	i	·	?	·
COc1cc(-c2c(CCO)sc3ccccc23)cc(OC)c1OC	20.6µM*	6.51µM*	?	?	6.51µM*	?
SMILES	KB-V1 cytotox	DT40 TDP1 CPT	KB-3-1 cytotox	HT1080 IDH1KD tx	TDP1 cell noCPT	HT1080-NT tox
Cc1ccc2ccc(C(Nc3ccccc3)c3ccc(F)cc3)c(O)c2n1 (stereo unspecified)	?	9.2µM*	i	?	5.8µM*	?
C=CC[C@@H](CC(=O)N[C@@H](CO)Cc1ccccc1)C(=O)N[C@H](COC(=O)[C@@H](CC=C)CC(=O)OC(C)(C)C)Cc1ccccc1	i	13µM*	i	0.4%	20.6µM*	-3.1%
COc1ccc(CNC(=O)C[C@H]2C[C@H](C(=O)N3CCCCC3)[C@@]3(C)c4[nH]c5cc(-c6ccco6)ccc5c4CCN3C2=O)cc1OC	?	?	i	-14.3%	18.4µM*	-0.5%
Cn1cccc1/C=N\NC(=O)c1cncc(Br)c1	i	2.2%	i	2.0%	-0.3%	7.2%
COc1ccc2c(c1)CCc1cc(C(=O)N3CCN(c4ccc(N5CCOCC5)nn4)CC3)sc1-2	i	20.6µM*	i	-18.7%	?	-15.1%
CC(=O)Nc1ccc(C(=O)N2CCCC(n3cc(C(=O)NCC(C)C)nn3)C2)cc1 (stereo unspecified)	·	-0.1%	·	·	-6.0%	·
COc1ccc(CCNC(=O)c2c[nH]c3ccc(F)cc3c2=O)cc1OC	i	?	i	-8.3%	13µM*	-2.4%
COc1ccc(CCNC(=O)CSc2nnc3ccc(-c4ccccn4)nn23)cc1OC	i	1.4%	i	3.2%	?	13.0%
Cc1ccc(C)c(-c2nn(-c3cc(N4CCN(CCO)CC4)ccc3[N+](=O)[O-])c(=O)c3ccccc23)c1	?	?	i	-15.2%	25.9µM*	-4.5%
COc1ccc(S(=O)(=O)N2CCCC2CNC(=O)C(=O)Nc2cccc(F)c2)cc1 (stereo unspecified)	4.11µM*	-13.2%	i	-9.2%	?	-0.3%
CCn1c(SCC(=O)N(Cc2ccccc2)C2CCS(=O)(=O)C2)nc2ccccc2c1=O (stereo unspecified)	i	-2.7%	i	-0.3%	-25.3%	4.4%
Cc1cccc(CN2CCN([C@@H]3CS(=O)(=O)N[C@H]3COCc3ccccc3)CC2)c1	i	?	i	1.6%	?	-15.1%
COc1ccc(S(=O)(=O)N(CC(=O)Nc2cccnc2)c2ccc(Cl)cc2)cc1	i	2.7%	i	·	-24.9%	·
CCCN1Cc2cccc(C(=O)Nc3ccc(-c4nc5ccccc5[nH]4)cc3)c2C1=O	i	?	i	-0.1%	18.4µM*	-3.8%
CC(=O)Oc1ccc(-c2nc(-c3ccccc3)no2)cc1	i	?	?	·	?	·
COc1cccc(C(=O)Nc2c3c(nn2-c2ccc(Cl)cc2)CS(=O)(=O)C3)c1	i	-19.2%	i	·	?	·
CC[C@]12c3[nH]c4cc(-c5ccco5)ccc4c3CCN1C(=O)[C@@H](CC(=O)NCc1ccc(OC)c(OC)c1)C[C@@H]2C(=O)N1CCN(C(=O)c2ccco2)CC1	i	?	i	-8.2%	?	-2.9%
